# IL1B secr inh: inflammasome signaling inhibition, IL-1 beta readout; THP-1 LPS/ATP IL-1B secretion, AlphaLISA, 16 h; active compounds read low; activity change, % at 57.5 µM; actives 4.7% (n = 360,000); AID 743279; in the data active = activity change below about -50%; inconclusive = mostly about -30% to -49%
#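 THP-1 cells pretreated 1 hr with compounds (up to 57.5 uM final), then stimulated with LPS (250 ng/mL final) plus ATP (1.25 mM final); secreted IL-1B measured by AlphaLISA after 16 hr, decreased signal indicating inhibition.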
# HT1080 IDH1KD tx: kills HT-1080 cells with IDH1 knockdown. HT-1080 IDH1 knockdown viability, ATP luminescence, 48 h. Potency, µM (doses to about 46.1 µM), without a hit: top-dose activity, negative = toxicity, actives largely listed as cytotoxic. actives 2% (n = 360,000). AID 686971;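 note: potency is the fitted concentration of half-maximal effect; 0% = DMSO wells and -100% = cell-free medium wells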
#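 CellTiter-Glo luminescence after 48 h compound exposure at 37 degrees C of IDH1-knockdown HT-1080 cells in 5% FBS RPMI. %Activity scaled between DMSO wells and cell-free media wells, with curves fitted and assigned curve classes.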
# HT1080NT lethal: kills 2HG-producing HT-1080-NT fibrosarcoma cells; actives 1.6% (n = 360,000); Potency, µM (top dose mostly 46.1 µM), without a hit: at the top dose activity, negative = less viability, usual class: cytotoxic; HT-1080-NT fibrosarcoma viability, CellTiter-Glo ATP luminescence, 48 h; AID 686970;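 note: NT is the 2HG producing partner of a matched IDH1 knockdown line; potency is the fitted concentration of half-maximal effect; 0% = DMSO-treated cells and -100% = media-only wells without cells; nearly all actives have a fitted effect of over 55% in size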
#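 HT-1080-NT fibrosarcoma cells (2HG-overproducing), 750 cells/well in RPMI with 5% FBS, dosed after 2 h and incubated 48 h at 37C. CellTiter-Glo luminescence normalized to DMSO and no-cell wells; concentration-response curves fitted and classed.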
# DT40 TDP1 CPT: growth inhibition of DT40 Tdp1-/-;hTDP1 cells with camptothecin (screen for TDP1 inhibitors); Potency, µM (titrated, usually from 46.2 µM), for the others: at the top dose activity change, negative = growth inhibition, most hits filed as inhibitors; actives 12% (n = 420,000); AID 686979; chicken DT40 Tdp1-/-;hTDP1 cells + 20 nM CPT, ATP luminescence, 48 h; note: potency is the fitted concentration of half-maximal effect; nearly all actives have a fitted effect of over 55% in size
#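 Chicken DT40 Tdp1-/- cells complemented with human TDP1, 400 cells/well, exposed to compounds plus 20 nM camptothecin for at least 48 h at 37 C; viability read as ATP content by CellTiter-Glo luminescence.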
# DT40 TDP1 no CPT: qHTS for Inhibitors of human tyrosyl-DNA phosphodiesterase 1 (TDP1): qHTS in cells in absence of CPT | DT40 Tdp1-/- hTDP1 cells, no CPT, ATP luminescence, 48 h | Potency, µM (highest dose often 46.2 µM), for the others: at the top dose activity change, negative = growth inhibition, hits mostly inhibitors | actives 15% (n = 420,000); note: potency is the fitted concentration of half-maximal effect; nearly all actives have a fitted effect of over 55% in size
#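 Compound effects on proliferation are scored in DT40 Tdp1-/-;hTDP1 cells in the absence of CPT. ATP levels (CellTiter-Glo luminescence) are recorded after a ≥48 hr, 37 °C incubation.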
# uPA surface inh: cell surface uPA generation inhibition; cell surface uPA generation assay, qHTS; actives 0.31% (n = 330,000); Potency, µM (series often up to 38.3 µM), for the others: at the top dose activity change, negative = inhibition, usual class: inhibitors; AID 540303; active = well fitted inhibition curve with a large enough effect; inconclusive = small, poorly fitted or top-dose-only effect; inactive = no such curve, though single readings can be large or run the other way; tested in mouse RAW 264.7 cells; note: potency is the fitted concentration of half-maximal effect; nearly all actives have a fitted effect of over 55% in size
# The depositor's hits bear a star; ? = inconclusive; / = no result shown; ! = repeats disagree; [ ] = remark or other dose. Rows were chosen to be rich in hits. Some 19% of all compounds tested hit in one or more screens of this group. Unless noted, calls come from the whole dose curve; as a rule, active = well fitted curve in the direction sought with a large enough effect; inconclusive = small, poorly fitted or top-dose-only effect, or another doubt; inactive = no such curve, though single readings can be large; an effect the other way counts as inactive or inconclusive. Unless noted, % is set by controls: 0 for no effect and ±100 for the full control effect.
SMILES,IL1B secr inh,HT1080 IDH1KD tx,HT1080NT lethal,DT40 TDP1 CPT,DT40 TDP1 no CPT,uPA surface inh
Cc1onc(-c2ccccc2)c1NC(=O)N(CCC#N)Cc1cccs1,24,0%,-1%,8%,-19%,-8%
COc1cc(CNn2cn[nH]c2=S)cc(Br)c1OCc1ccccc1F,3,-11%,-5%,?,-8%,-7%
CCCCC1=CC2=C(c3ccco3)C(=O)C(C)(OC(=O)c3ccc(OC)cc3)C(=O)C2=CN1CC(C)C (stereo not drawn),-4,8%,23%,3.3µM*,5.2µM*,-5%
Cc1ccc(NC(=O)N2CCCN(Cc3ccc(F)cc3)C2)cc1C,-19,16µM*,15µM*,?,?,-2%
CCN(C(=O)CCCCC(=O)N(CC)c1ccccc1)c1ccccc1,18,7%,14%,?,18µM*,8%
O=C(Nc1ccncc1)Nc1ccccc1Cl,0,-12%,-7%,?,?,-12%
c1ccc(-c2nc3cnccn3c2Nc2ccc3c(c2)OCCO3)cc1,82,-10%,-2%,?,?,-2%
Cn1c(=O)c2c(-c3ccccc3Cl)n(-c3cc(Cl)ccc3O)cc2n(C)c1=O,/,/,/,21µM*,?,/
COc1cccc(CNc2nc3cc(-c4ccccc4)sc3c(=O)n2C)c1,-23,-20%,?,?,?,/
CCc1nc2ccc(C(=O)NCc3ccc4c(c3)OCO4)cn2c1N(CC)CCN(C)C,-22,2%,8%,0%,-1%,/
c1ccc(Nc2nnc(SCc3cccc4ccccc34)s2)cc1,-14,5%,9%,?,?,13%
O=C(Cn1cc(COc2ccc(-n3cccc3)cc2)nn1)NS(=O)(=O)c1ccccc1C(F)(F)F,1,17%,?,-14%,-16%,/
Cc1cccc(NC(=O)Cn2c(=O)n(CCCS(=O)(=O)C3CCCCC3)c(=O)c3ccccc32)c1,/,/,/,-8%,?,/
c1ccc(COc2ccc(-c3cc4nc(NCCOc5ccccc5)ccn4n3)cc2)cc1,51,-21%,-25%,23µM*,?,/
CC(=O)c1ccccc1OCC(O)CN1CCN(CCN2C(=O)c3cccc4cccc(c34)C2=O)CC1 (stereo not drawn),?,?,?,6.5µM*,6.5µM*,-2%
Cc1c(C(=O)NCc2ccc(C(F)(F)F)cc2)sc(=O)n1Cc1cccc(F)c1,40,?,?,?,?,/
CCN(CC)C(=O)C1=C(C)N(CCCN2CCCC2=O)C(=O)C(CC(=O)NCCCCc2ccccc2)C1 (stereo not drawn),-21,5%,-5%,-11%,-12%,/
COc1cc(C(=O)OCc2cccc(OC)c2OC)ccc1OCC(=O)N1CCOCC1,-16,6%,9%[9.24 µM],-28%,3%,?
CCOCCCNC(=O)CCn1ccc2cc(S(=O)(=O)N3CCCC3)ccc21,0,-1%,-5%,-14%,12%,2%
CCN1C(=O)[C@H]2[C@@H](c3ccc(-c4cccc(Cl)c4)c(OC)c3)N3CCCC[C@@]3(C(=O)OC)[C@H]2C1=O,-62*,-22%,0%,?,23µM*,2%
COc1ccc(C(C)=O)cc1CSc1nc(NCc2ccc(Cl)cc2)c2ccccc2n1,/,/,/,?,-23%,/
COc1cc(OC)cc(-c2c(-c3cccs3)c3cc(Br)ccc3n2C)c1,5,5%,-16%,6%,-16%,-1%
COc1ccc(C(C(=O)NC2CCCCC2)N(C(=O)CCl)c2cccc(Cl)c2)cc1 (stereo not drawn),-110*,1.6µM*,9.2µM*,2.3µM*,1.8µM*,-7%
COCCCN1C(=O)C(CC(=O)NC(c2ccccc2)c2ccccc2)CC(C(=O)N2CCOCC2)=C1C (stereo not drawn),8,12%,14%,-5%,-9%,/
CC(C)c1onc(C(=O)Nc2sc3c(c2C#N)CCC3)c1[N+](=O)[O-],57,1%,-1%,-4%,-6%,0%
SMILES,IL1B secr inh,HT1080 IDH1KD tx,HT1080NT lethal,DT40 TDP1 CPT,DT40 TDP1 no CPT,uPA surface inh
COc1ccc(-c2cc(C(F)(F)F)nc(SCC(=O)N(C)Cc3cn(C)nc3C)n2)cc1OC,-21,1%,-1%,18µM*,12µM*,-7%
CC(C)c1ccc(/C=N/NC(=O)c2ccccc2Cl)cc1,-4,6.5µM*,7.3µM*,4.1µM*,2.9µM*,3.2µM*
COc1ccccc1-c1nnc(-c2ccc(N3CCOCC3)cc2)o1,?,6%,4%,?,21µM*,1%
CC(C)Cn1c(-c2cccs2)nc2nc3ccccc3nc21,-9,-8%,-11%,16µM*,15µM*,3%
COc1ccc([C@H]2CC(=O)C[C@@H](CCn3cc(CCc4ccccc4)nn3)O2)cc1,9,8%,7%,-26%,?,/
COc1cccc(NC(=O)Cn2cc(C=O)c3ccccc32)c1,36,-14%,-26%,16µM*,26µM*,-1%
CCCCNc1c(-c2ccc(OC)c(SC(C)CC)c2)nc2ccc(Cl)cn12 (stereo not drawn),-66*,-5%,7%,26µM*,26µM*,1%
COC(=O)[C@@]12C[C@@H](CC(=O)N3CCCCC3)C(=O)N(Cc3ccccc3)C1=CCC(C)(C)C2,-19,-7%,-2%,?,18µM*,/
COc1cc(Cl)c(C)cc1NC(=O)CC(c1ccc(F)cc1)N1Cc2ccccc2C1=O (stereo not drawn),/,/,/,23µM*,18µM*,/
CCNc1nc(NC(C)(C)C)nc(N(CC)n2cnnc2)n1,16,11%,5%,-1%,-16%,-9%
COCCCN1C(=O)C(=O)/C(=C(/O)c2ccc(S(=O)(=O)N3CCOCC3)cc2)C1c1ccc(OC)cc1 (stereo not drawn),14,11%,9%,2%,-3%,3%
CN1CCN(c2ccc(-c3cccc(NC(=O)COc4ccccc4)c3)nn2)CC1,-5,0%,1%,?,21µM*,-7%
CC(=O)N1CCN(C(=O)CCNS(=O)(=O)c2ccc(Br)cc2)CC1,-5,1%,7%,-29%,-6%,6%
O=C1C2C(c3cccc(/C=C/c4ccccc4)c3)CC=CC2C(c2ccc(C(F)(F)F)cc2)N1Cc1ccccc1 (stereo not drawn),53,-3%,-6%,15µM*,?,20%
CCOC(=O)C1=C(Cn2cnc3ccccc32)NC(=O)NC1c1ccc(Cl)cc1 (stereo not drawn),-11,?,-25%,?,-27%,/
Cc1ccc(NC(=O)CN2C(=O)c3ccccc3S2(=O)=O)c(C)c1,-5,-5%,?,-21%,29%,4%
CC(=O)N1CCC2(CC1)OC(=O)C(C)=C2C(=O)Nc1cccc(Cl)c1C,/,/,/,10%,5%,/
COc1cccc(-c2cn3c(n2)sc2cc(C(=O)NCCC4=CCCCC4)ccc23)c1,/,/,/,13µM*,6.5µM*,/
